# Data taken from PubChem BioAssay (NCI).
# Compounds without any hit were thinned out: in the full panel of roughly 83,000, 20% have a hit.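 Plates (96-well) were seeded with cells, treated with compound at one concentration, and incubated for 48 hours before percent growth was determined.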 A number with no mark means an inactive call. Calls of active or inactive are those of the source.
# System: HOP-92 NSCLC
# Assay: NCI-60 one-dose screen, 48 h (100 = growth as untreated, 0 = no growth, -100 = all killed)
# Conditions: 10 µM unless noted
# Experimental: Growth inhibition of the HOP-92 human Non-Small Cell Lung tumor cell line is measured as a screen for anti-cancer activity. Cells are grown in 96 well plates and exposed to the test compound for 48 hours. Compounds are tested at a single concentration, which is 10^-5 M for most compounds. The reported endpoint is percent growth (GI% or GIPRCNT), where numbers from 0 - 100% represent growth inhibition, and numbers from -100% - 0 represent cell death. For example, a value of 40 represents 60% growth inhibition. A value of 0 means no net growth occurred over the course of the experiment. A value of -40 indicates 40% of cells at the beginning of the experiment died by the end of the experiment. A value of -100 means all cells are dead at the end of the experiment.
# NCI-60 Human Tumor Cell Lines Screen was performed using the standard one-dose NCI protocol, which is described in more detail at https://dtp.cancer.gov/discovery_development/nci-60/default.htm.
# Compounds with GIPRCNT values below 10 were considered active. Activity score was based on GIPRCNT using the following formula: […]
# Score is 0 for GIPRCNT values of 100 or above, 50 for GIPRCNT values of 0, and 100 for GIPRCNT values of -100.
row,SMILES,growth
1,COc1ccc2c(c1)/C(=C/c1c(-c3cc(OC)c(OC)c(OC)c3Br)nc3sccn13)C(=O)N2,60.8%
2,O=C(Nc1cccc([N+](=O)[O-])c1)c1ccc2ccccc2c1O,6.8% (active)
3,N#Cc1c(N)nc(Cl)c(C#N)c1C(=O)c1ccccc1,74.2%
4,C=C1C(=O)O[C@H]2[C@H]1CC/C(COC(=O)CCCC(=O)OC/C1=C/CC[C@@]3(C)O[C@H]3[C@H]3OC(=O)C(=C)[C@@H]3CC1)=C\CC[C@@]1(C)O[C@@H]21,-43% (active)
5,COC(=O)c1ccc2c(c1)Oc1ccc(Cl)cc1-c1cc(C)nn1-2,61.1%
6,CN(C)c1ccc(/C=N/n2c(-c3cc(F)c(Cl)cc3Cl)nn(CN3CCOCC3)c2=S)cc1,75.2%
7,COc1ccc(/C=C/C(=O)c2ccc(-n3cc(CN4CCN(c5cc6c(cc5F)c(=O)c(C(=O)O)cn6C5CC5)CC4)nn3)cc2)cc1OC,81.6%
8,Nc1ncnc2c1c(-c1ccc(Oc3ccccc3)cc1)nn2C[C@H]1SSC[C@@H]1O,-2.99% (active)
9,NC(N)=N/N=C/c1ccc([N+](=O)[O-])cc1,104%
10,CC[C@H]1[C@@H]2C=C[C@@H]3[C@H]4C/C=C\C(=O)NCCC[C@@H]5NC(=O)/C(=C(O)/C=C/[C@@H]4C[C@@H]3[C@H]2C[C@H]1C)C5=O,-20.4% (active)
11,NC(CSC(c1ccccc1)(c1ccccc1)c1ccc(F)cc1)C(=O)O (stereo not given),-24.3% (active)
12,CC1=C2C(=C[C@@](C)(CO)[C@@H]2OC(=O)N(C)CCN(C)C(=O)OC(C)(C)C)C(=O)[C@](C)(O)C12CC2,8.11% (active)
13,O=C(c1ccccc1)[C@H]1[C@@H]2CCCN2[C@]2(C(=O)Nc3ccc(F)cc32)[C@]12C(=O)Nc1ccccc12,54.9%
14,COc1cc(NC(C)CCCN2C(=O)c3ccccc3C2=O)c2nc(C)ccc2c1OC (stereo not given),53.5%
15,C=C1C(=O)O[C@H]2[C@H]1CC/C(COC(=O)c1ccc(Br)cc1)=C\CC[C@@]1(C)O[C@@H]21,-73% (active)
16,Nc1ncc(-c2ccc3ncnc(Nc4cncc(Cl)c4)c3c2)cn1,-0.664% (active)
17,Cc1nc(-c2ccc(Cl)cc2)ccc1NC(=O)Nc1cccc(C(F)(F)F)c1,96.4%
18,NN=C(c1ccc(Cl)cc1)c1ccc(Cl)cc1,97%
19,c1coc(CSc2ncnc3nc[nH]c23)c1,57.8%
20,Clc1ccc2c(NCCNc3nc(Cl)nc4ccccc34)ccnc2c1,-67.6% (active)

row,SMILES,growth
1,Nc1nccc2c1ccn2-c1ccc(NC(=O)c2ccc(N3CCOCC3)c(C(F)(F)F)c2)cc1,-25% (active)
2,CCCCCCCCCCCCCCCCNc1ccccc1,97.7%
3,CC(C)(c1ccc(OCC(O)CNCc2ccco2)cc1)c1ccc(OCC(O)CNCc2ccco2)cc1 (stereo not given),57.4%
4,O=C(NCCNc1nccc(-c2c(-c3cccc(O)c3)nc3sccn23)n1)c1ccccc1,58.6%
5,O=C(Nc1cccc([N+](=O)[O-])c1)Nc1cccc([N+](=O)[O-])c1,2.97% (active)
6,O=C(Nc1ccc(-n2ccc3c(NC(=O)c4ccccc4)ncnc32)cc1)Nc1ccc(Cl)c(Cl)c1,-9.63% (active)
7,CCOc1ccc(NC2=C(Cl)C(=O)c3ccccc3C2=O)cc1,78.6%
8,CN1CCN(Cn2nc(-c3cc(F)c(Cl)cc3Cl)n(/N=C/c3ccc(N(C)C)cc3)c2=S)CC1,84.5%
9,C=C1C(=O)O[C@H]2[C@H]1CC/C(COC(=O)n1ccnc1C)=C\CC[C@@]1(C)O[C@@H]21,106%
10,O=c1c2ccccc2sc2c(NCCCNCCO)nc3ccccc3c12,-1.63% (active)
11,N#Cc1c2c(c(N)[nH]c1=O)C(=O)NC2(O)c1ccccc1 (stereo not given),114%
12,COc1ccc(C[C@H](N)C(=O)N[C@@H]2[C@@H](CO)OC(n3cnc4c(N(C)C)ncnc43)[C@@H]2O)cc1 (stereo not given in full),-67.1% (active)
13,O=C(/C=C/c1ccccc1)Oc1ccc(/C=C/c2cc(OC(=O)/C=C/c3ccccc3)cc(OC(=O)/C=C/c3ccccc3)c2)cc1,95.8%
14,CCOC(=O)C1=C(N)Oc2cc(OC)ccc2C1c1ccc(F)c(F)c1 (stereo not given),73.6%
15,CC(=O)O[C@@H]1[C@@H](OC(C)=O)[C@H](OC(C)=O)CO[C@H]1Nc1cccc2ccccc12,104%
16,CCn1c(C)nc([N+](=O)[O-])c1Sc1nc(N)nc2nc[nH]c12,54.9%
17,CC1CCC(C(C)C)C(NN)C1 (stereo not given),110%
18,Cc1cc(O[C@@H]2O[C@@H](C)[C@H](O)[C@@H](O)[C@H]2O)c2c3c(c(O[C@@H]4O[C@@H](C)[C@H](O)[C@@H](O)[C@H]4O)cc2c1)C(=O)c1c(O)cccc1C3=O,76.1%
19,Cc1cccc[n+]1CCC[n+]1ccccc1C,86%
20,CCOC(=O)CSc1nnc(-c2cc3c([nH]c4ccccc43)c(-c3cccc(O)c3)n2)n1-c1ccc(C)cc1,48.9%
